Data reported in PubChem BioAssay.
Unmarked numbers belong to inactive results. For some of these results: Results with a measured potency or affinity are listed apart. Active and inactive are the calls of the source. Unless noted, the rule behind the calls is not given here.

Columns and labels:
[1] = antimalarial activity against Dd2 strain (AID 2302;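 active = growth inhibition above 50% at the single 2 µM test dose, taken to imply half-maximal potency below 2 µM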;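 note: 0% = DMSO untreated growth and 100% = chloroquine plus artemisinin killed control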); details: P. falciparum Dd2 in RBCs, LDH growth readout, 72 h; at 2 µM; active compounds read high
[2] = human hepatoma cell viability loss – ATP luminescence, cytotoxicity control for P. falciparum antimalarial project, primary screen (AID 2303;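 active = inhibition above 50%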;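 note: 0% = DMSO wells and 100% = digitonin-killed cells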); details: HepG2 viability, 24-48 h, at 10 µM, active compounds read high
[3] = target: L-lactate dehydrogenase (Plasmodium falciparum (isolate CDC / Honduras)) (UniProt Q27743); assay: PfLDH activity inhibition – cell lysate, 3D7 strain, counter-screen for P. falciparum growth inhibition project (AID 2304);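 note: 0% = vehicle and 100% = reference inhibitor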; details: P. falciparum 3D7 crude extract, LDH APAD/NBT absorbance; at 2 µM; active compounds read high
Chain of L-lactate dehydrogenase (Plasmodium falciparum (isolate CDC / Honduras)) (Q27743 whole entry, looked up): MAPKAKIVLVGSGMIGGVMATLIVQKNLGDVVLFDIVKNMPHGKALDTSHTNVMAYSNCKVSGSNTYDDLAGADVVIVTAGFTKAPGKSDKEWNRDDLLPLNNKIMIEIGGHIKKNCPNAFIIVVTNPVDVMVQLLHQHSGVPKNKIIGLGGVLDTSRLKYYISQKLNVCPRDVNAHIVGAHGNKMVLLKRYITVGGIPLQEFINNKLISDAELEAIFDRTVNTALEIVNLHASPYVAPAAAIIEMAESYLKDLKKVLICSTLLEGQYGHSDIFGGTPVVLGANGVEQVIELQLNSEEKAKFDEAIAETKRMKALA

[4] = inhibition of 3D7 malaria parasite growth – strain 3D7 (AID 2306);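 note: 0% = DMSO wells and 100% = chloroquine plus artemisinin control wells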; details: P. falciparum 3D7 erythrocytic growth, LDH absorbance, 72 h; at 2 µM; active compounds read high
[5] = target: Calcium-dependent protein kinase 1 (Plasmodium falciparum (isolate 3D7)) (UniProt P62344); assay: PfCDPK1 kinase inhibitors, biochemical, TCAMS library (AID 1159585; cut-off not given, nearly all actives have IC50 up to about 0.98 µM;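 note: inhibitors leave more ATP so luminescence rises with inhibition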); details: recombinant PfCDPK1, Kinase-Glo ATP depletion luminescence
Chain of Calcium-dependent protein kinase 1 (Plasmodium falciparum (isolate 3D7)) (P62344 whole entry, looked up): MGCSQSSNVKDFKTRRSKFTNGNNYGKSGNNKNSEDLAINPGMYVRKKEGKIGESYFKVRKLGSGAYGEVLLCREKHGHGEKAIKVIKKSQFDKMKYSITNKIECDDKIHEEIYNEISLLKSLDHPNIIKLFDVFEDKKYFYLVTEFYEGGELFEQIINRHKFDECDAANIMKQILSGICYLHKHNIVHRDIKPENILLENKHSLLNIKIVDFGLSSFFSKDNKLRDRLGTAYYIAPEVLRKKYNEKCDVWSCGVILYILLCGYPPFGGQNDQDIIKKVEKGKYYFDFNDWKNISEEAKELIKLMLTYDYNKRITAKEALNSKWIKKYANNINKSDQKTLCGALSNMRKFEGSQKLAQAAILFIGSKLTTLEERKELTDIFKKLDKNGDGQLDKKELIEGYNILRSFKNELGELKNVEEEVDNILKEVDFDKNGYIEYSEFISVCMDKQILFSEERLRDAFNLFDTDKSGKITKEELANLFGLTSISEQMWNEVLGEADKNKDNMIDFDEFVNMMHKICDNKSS

[6] = target: Plasmodium falciparum protein kinase 6 (PK6, PF3D7_1337100) (UniProt Q8IDW1); assay: PfPK6 kinase inhibitors, biochemical, TCAMS library (AID 1159586); details: recombinant PfPK6, Kinase-Glo ATP depletion luminescence
Chain of Plasmodium falciparum protein kinase 6 (PK6, PF3D7_1337100) (Q8IDW1 1-305): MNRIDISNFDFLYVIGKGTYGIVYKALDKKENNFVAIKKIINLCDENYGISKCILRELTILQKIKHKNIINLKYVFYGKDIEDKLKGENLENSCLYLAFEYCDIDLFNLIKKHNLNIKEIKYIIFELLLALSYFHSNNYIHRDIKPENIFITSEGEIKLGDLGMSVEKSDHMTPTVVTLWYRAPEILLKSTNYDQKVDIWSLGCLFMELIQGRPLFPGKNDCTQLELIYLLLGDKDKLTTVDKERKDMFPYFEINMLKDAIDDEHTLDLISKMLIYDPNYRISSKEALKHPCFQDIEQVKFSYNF

[7] = target: Protein kinase 7 (PK7), Plasmodium falciparum 3D7 (PF3D7_0213400) (UniProt Q7YTF7); assay: inhibition of Plasmodium PK7 catalytic activity – biochemical, TCAMS antimalarial set, Kinase-Glo luminescence (AID 1159587); details: recombinant PfPK7, Kinase-Glo ATP depletion luminescence
Chain of Protein kinase 7 (PK7), Plasmodium falciparum 3D7 (PF3D7_0213400) (Q7YTF7 1-343): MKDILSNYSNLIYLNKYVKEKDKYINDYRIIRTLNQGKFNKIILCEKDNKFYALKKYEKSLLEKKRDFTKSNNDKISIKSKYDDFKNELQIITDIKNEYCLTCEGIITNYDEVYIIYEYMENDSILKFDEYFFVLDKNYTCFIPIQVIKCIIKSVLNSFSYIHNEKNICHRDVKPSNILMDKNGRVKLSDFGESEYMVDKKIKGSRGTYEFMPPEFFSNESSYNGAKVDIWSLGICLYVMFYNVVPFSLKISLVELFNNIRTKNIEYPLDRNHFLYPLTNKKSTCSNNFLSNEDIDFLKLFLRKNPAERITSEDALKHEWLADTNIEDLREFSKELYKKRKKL

[8] = target: Calcium-dependent protein kinase 4 (Plasmodium falciparum (isolate 3D7)) (UniProt Q8IBS5); assay: PfCDPK4 kinase inhibitors, biochemical, TCAMS library (AID 1159588; cut-off not given, nearly all actives have IC50 up to about 0.91 µM); details: recombinant PfCDPK4, Kinase-Glo ATP depletion luminescence
Chain of Calcium-dependent protein kinase 4 (Plasmodium falciparum (isolate 3D7)) (Q8IBS5 whole entry, looked up): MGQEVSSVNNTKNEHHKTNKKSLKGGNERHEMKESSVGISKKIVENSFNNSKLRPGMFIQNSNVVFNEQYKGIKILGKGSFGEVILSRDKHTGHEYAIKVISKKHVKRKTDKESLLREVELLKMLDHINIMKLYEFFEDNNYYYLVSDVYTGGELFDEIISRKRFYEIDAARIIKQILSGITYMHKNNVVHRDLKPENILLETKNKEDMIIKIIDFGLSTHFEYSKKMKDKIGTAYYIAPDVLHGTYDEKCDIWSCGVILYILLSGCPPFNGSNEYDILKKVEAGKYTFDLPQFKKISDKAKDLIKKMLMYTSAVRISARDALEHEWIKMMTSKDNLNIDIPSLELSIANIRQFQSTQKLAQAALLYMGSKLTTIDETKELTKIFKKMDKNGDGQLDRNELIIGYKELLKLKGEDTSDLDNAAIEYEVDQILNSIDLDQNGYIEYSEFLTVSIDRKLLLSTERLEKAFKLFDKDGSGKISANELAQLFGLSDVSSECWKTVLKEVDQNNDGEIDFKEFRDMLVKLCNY

SMILES | growth inhibition [1] | inhibition [2] | inhibition [3] [%] | growth inhibition [4] | outcome [5] | outcome [6] | outcome [7] | outcome [8]
COc1cc(Nc2nccc(N3CCC(NC(=O)Nc4cccc(C(C)=O)c4)C3)n2)cc(OC)c1OC (stereo not drawn) | 34% | 8% | -3 | 91% (active) | inactive | inactive | inactive | inactive
Cc1cc(Cl)c(S(=O)(=O)N2CCc3ccccc32)cc1OCC(=O)NC1CCCCC1 | 93% (active) | 28% | -3 | 101% (active) | inactive | inactive | inactive | inactive
NC(=O)c1cccc(C(=O)Nc2cccc(-c3ccc(-c4nc5ccc(C(F)(F)F)cc5[nH]4)cc3)c2)c1 | 78% (active) | 83% (active) | -1 | 100% (active) | inactive | inactive | inactive | inactive
CC(=O)Oc1cc(C)ccc1C1CCN(CCCCNC(=O)c2ccc(-c3ccc(C(F)(F)F)cc3)cc2)CC1 | 94% (active) | 54% (active) | -7 | 100% (active) | inactive | inactive | inactive | inactive
CCN(CC)CCOc1ccc(NC(=O)c2oc3ccccc3c2C=Cc2ccccc2)cc1 | 54% (active) | 51% (active) | -2 | 98% (active) | inactive | inactive | inactive | inactive
OCCNc1nc(Nc2ccc(Cl)cc2)nc2ccccc12 | 99% (active) | 30% | -1 | 102% (active) | inactive | inactive | inactive | inactive
NCc1cccc(-c2ccccc2CNC2CCN(Cc3ccccc3)CC2)c1 | 4% | -3% | -2 | 94% (active) | inactive | inactive | inactive | inactive
Cc1cc(N[C@@H](Cc2ccccc2)C(=O)NCc2cccc(F)c2)nc(NCC2CCCCC2)n1 | 42% | 43% | -2 | 101% (active) | inactive | inactive | inactive | inactive
COc1cc(CN2CCC(N3CCc4cc(NC(=O)c5cc(C)on5)ccc43)C2)ccc1F (stereo not drawn) | 96% (active) | 1% | 0 | 91% (active) | inactive | inactive | inactive | inactive
Clc1ccc(-c2cnc3ccc(NCc4ccncc4)nn23)cc1 | 98% (active) | 25% | 2 | 98% (active) | inactive | inactive | inactive | inactive
COc1ccc2nc(Nc3nc(-c4ccccn4)cs3)sc2c1 | 94% (active) | 40% | 4 | 93% (active) | inactive | inactive | inactive | inactive
O=C(Nc1ccc(Cl)cc1)Nc1cccc(-c2cccc(-c3nc4ccc(F)cc4[nH]3)c2)c1 | 84% (active) | 79% (active) | -2 | 100% (active) | inactive | inactive | inactive | inactive
O=C(Nc1ccc(Cn2nc(Cl)c(N3CCCNCC3)cc2=O)cc1)c1ccc(-c2ccccc2)cc1 | 35% | 93% (active) | 0 | 87% (active) | inactive | inactive | inactive | inactive
CC(C)(C)c1ccc(NC(=O)c2cccc(CN3CCN(Cc4cccc(O)c4)CC3)c2)cc1 | 3% | 28% | -2 | 92% (active) | inactive | inactive | inactive | inactive
O=C(Nc1ccccc1)c1cccc(Nc2nccc(Nc3ccc(Oc4ccccc4)cc3)n2)c1 | 11% | 6% | -1 | 98% (active) | inactive | inactive | inactive | inactive
O=C(Nc1cccc(-c2ccc(-c3nc4ccc(F)cc4[nH]3)cc2)c1)c1csnn1 | 31% | 22% | 0 | 94% (active) | inactive | inactive | inactive | inactive
CC(CN(C)C)C(=O)Nc1cccc(-c2ccc(-c3nc4ccc(F)cc4[nH]3)s2)c1 (stereo not drawn) | 99% (active) | 3% | -6 | 100% (active) | inactive | inactive | inactive | inactive
CCn1c(C)cc(C=C2SC(=Nc3ccccc3)NC2=O)c1C | 87% (active) | 27% | 3 | 90% (active) | inactive | inactive | inactive | inactive
CCOc1cc(NC(=O)Nc2ccnc3ccccc23)cc(OC)c1 | 73% (active) | -7% | 3 | 98% (active) | inactive | inactive | inactive | inactive
CCN1CCN(CCCNc2c3ccc(Cl)cc3nc3ccc(O)cc23)CC1 | 1% | 32% | -3 | 103% (active) | inactive | inactive | inactive | inactive
CN(C)CCNCc1ccc(-c2ccc(-c3nc4ccccc4[nH]3)s2)cc1 | 100% (active) | -2% | 1 | 101% (active) | inactive | inactive | inactive | inactive

SMILES | growth inhibition [1] | inhibition [2] | inhibition [3] [%] | growth inhibition [4] | outcome [5] | outcome [6] | outcome [7] | outcome [8]
O=C(NC1CCCCC1)C1CCCN(C(=O)c2ccc(O)c(-c3ccc(Cl)c(Cl)c3)c2)C1 (stereo not drawn) | 42% | 22% | 0 | 89% (active) | inactive | inactive | inactive | inactive
NC1=NC(c2ccccc2)N(OCc2ccccc2)C(N)=N1 (stereo not drawn) | 21% | 5% | -6 | 96% (active) | inactive | inactive | inactive | inactive
COc1cc2nc(N3CCC(CNC(=O)c4cccc5cc[nH]c45)CC3)nc(N)c2cc1OC | 24% | 33% | -3 | 98% (active) | inactive | inactive | inactive | inactive
CC(C)CNC(=O)c1cncc(-c2ccc(CN3CCC(N4CCCC4)CC3)cc2)c1 | 42% | 25% | 2 | 100% (active) | inactive | inactive | inactive | inactive
O=C(/C=C/c1ccc(Cl)c(Cl)c1)NCCCCCN1CCC(C(=O)Nc2ccc(Cl)c(Cl)c2)CC1 | 0% | 73% (active) | -2 | 98% (active) | inactive | inactive | inactive | inactive
CN(C)CC(O)C(O)(c1ccccc1)c1ccc(F)cc1 (stereo not drawn) | 10% | -10% | 4 | 93% (active) | inactive | inactive | inactive | inactive
Clc1cc(Cl)c2cc(CN[C@H]3CCC[C@@H]3CNc3nc4ccccc4[nH]3)[nH]c2c1 | 58% (active) | 85% (active) | -1 | 99% (active) | inactive | inactive | inactive | inactive
CN(CCCCN)Cc1ccc(-c2ccc(Cl)cc2)cc1 | 20% | 96% (active) | 3 | 97% (active) | inactive | inactive | inactive | inactive
CCc1cn(CCOC)c2ccc(C(=O)N[C@@H](Cc3ccccc3)[C@H](O)CNC(C)(C)CCCC(C)C)cc12 | 98% (active) | 35% | 1 | 98% (active) | inactive | inactive | inactive | inactive
Nc1cccc(CNCc2ccc(-c3ccc(-c4nc5ccccc5[nH]4)s3)cc2)c1 | 93% (active) | 12% | 4 | 100% (active) | inactive | inactive | inactive | inactive
Nc1nc(N)c2nc(C3CC=CCC3)c(N)nc2n1 (stereo not drawn) | 0% | 67% (active) | -5 | 95% (active) | inactive | inactive | inactive | inactive
CS(=O)(=O)CCNc1cc(N2CCc3ncnc(Nc4ccc(OCc5cccc(F)c5)c(Cl)c4)c3C2)ncn1 | 50% (active) | -17% | 5 | 96% (active) | inactive | inactive | inactive | inactive
COc1ccc(COc2cc(NCCCN)nc3ccccc23)cc1 | 5% | 3% | -4 | 101% (active) | inactive | inactive | inactive | inactive
N#Cc1ccc(C(=O)Nc2cccc(-c3ccc(CN4CCCC4)cc3)c2)cc1 | -2% | 13% | -2 | 99% (active) | inactive | inactive | inactive | inactive
O=C(NC1CCCCN(Cc2ccccc2O)C1)c1cccc(C(F)(F)F)c1 (stereo not drawn) | 64% (active) | -4% | -6 | 93% (active) | inactive | inactive | inactive | inactive
CCCCc1ccc(C(=O)Nc2ccc3nc(N4CCN(CC)CC4)cc(C)c3c2)cc1 | 13% | 32% | 4 | 91% (active) | inactive | inactive | inactive | inactive
COc1ccccc1CCNc1ncc(F)c(N[C@@H](Cc2ccccc2)C(=O)NCCc2ccccc2)n1 | 83% (active) | 7% | -2 | 90% (active) | inactive | inactive | inactive | inactive
C[C@H](NCCC1CCC(NC(=O)N[C@H](C)C(O)(c2ccccc2)c2ccccc2)CC1)c1cccc2ccccc12 (stereo partly drawn) | 58% (active) | 43% | -2 | 86% (active) | inactive | inactive | inactive | inactive
Fc1ccc(COc2ccc(Nc3ncnc4ccc(I)cc34)cc2Cl)cc1 | 30% | 28% | -5 | 86% (active) | inactive | inactive | inactive | inactive
O=C(NC1CCCCCC1)C1CCCN(C(=O)c2ccc(O)c(-c3ccc(Cl)c(Cl)c3)c2)C1 (stereo not drawn) | 21% | 5% | -2 | 98% (active) | inactive | inactive | inactive | inactive
